FMDV antiviral = blocks foot and mouth disease virus; 1.2% of 410,000 active; FMDV antiviral cell-based qHTS; Potency, µM (titrated, usually from 57.9 µM), without a hit: at the highest dose activity change, negative = inhibition, usual class: inhibitors; calls by dose curve; tested in HEK293T cells; also: read-out not given here; potency is read from the fitted curve at half-maximal effect; nearly all actives have a fitted effect of over 45% in size
Lassa entry inh = Lassa virus entry inhibition; Lassa virus pseudotype entry inhibition, cell reporter; Potency, µM (doses to about 37.9 µM), inactives show top-dose activity change, negative = inhibition, actives largely listed as inhibitors; 1.2% of 300,000 active; AID 540256; calls by dose curve; tested in HEK293 cells; also: potency is read from the fitted curve at half-maximal effect; nearly all actives have a fitted effect of over 50% in size
HCV inhibitor = blocks hepatitis C virus. Huh7.5.1 HCVcc-Cre infection, luciferase reporter, 44 h. Potency, µM (series often up to 41.8 µM), for inactives: at the highest dose activity change, negative = inhibition, most hits filed as inhibitors. 3.4% of 340,000 active; active = well fitted inhibition curve with a large enough effect; inconclusive = small, poorly fitted or top-dose-only effect, or another doubt; inactive = no such curve, though single readings can be large or run the other way; also: potency is read from the fitted curve at half-maximal effect
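Cells (1,000/well) were plated 4 h before compound, then infected with HCVcc-Cre virus (~0.5 moi). After 44 h further culture, infection was read as luciferase luminescence following a 15 min substrate incubation at room temperature.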
Marburg entry inh = Marburg virus entry inhibition; Marburg virus pseudotyped entry inhibition, cell reporter; Potency, µM (titrated, usually from 37.8 µM), for the others: top-dose activity change, negative = inhibition, most hits filed as inhibitors; 1.8% of 300,000 active; calls by dose curve; tested in HEK293 cells; also: potency is read from the fitted curve at half-maximal effect
HCMV inh = human cytomegalovirus inhibition; HFF cells, HCMV-luciferase reporter, 72 h; active compounds read low; activity change, negative = inhibition, % at 57.5 µM; 4.5% of 410,000 active; AID 1259415; in the data active = activity change below about -60%; inconclusive = no clear call, values can overlap the other calls; inactive = above about -39%
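Compounds were evaluated in HFFs infected with an HCMV luciferase reporter virus (MOI 1 PFU/cell). Luciferase in lysates collected 72 h post infection served as the replication measure.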
* = called active by the depositor; ? = inconclusive; nt = no result given; ! = not confirmed by another sample; [ ] = dose if it differs, or a comment. Sampled rows, rich in hits. Any-hit rate of the full collection: about 7.9%. % is scaled to controls: 0 for no effect and ±100 for the full control effect.

SMILES	FMDV antiviral	Lassa entry inh	HCV inhibitor	Marburg entry inh	HCMV inh
CCN(CC)S(=O)(=O)c1cccc(NC(=O)COC(=O)c2[nH]c(C)c(C(C)=O)c2C)c1	11µM*	nt	nt	nt	-85*
Cc1ccc(-n2nc3c(=O)n(C(C)C(=O)NCc4ccc(OC(C)C)cc4)nc(C)c3c2C)cc1 (stereo not given)	0%	?	nt	nt	-77*
CCOC(=O)[C@]12CCC=C1N(Cc1ccco1)C(=O)[C@H](CC(=O)N1CCC(c3ccccc3)CC1)C2	-14%	nt	nt	nt	44
Cc1nc2ccccc2n1CCc1nc2c3ccccc3nc(SCC(=O)NCc3ccco3)n2n1	?	?	?	10µM*	-62*
Cc1ccc(NC(=O)c2ccc(OCc3c(C)noc3C)cc2)cc1C	32µM*	?	4.5µM*	10µM*	?
CCN(c1ccccc1)S(=O)(=O)c1cc(-c2onc(C)c2C)ccc1OC	4%	-21%[46.1 µM]	nt	nt	19
COc1ccc(/C=C(/C(=O)c2cccs2)N2C=CC=CC2=C(C#N)C#N)cc1	-18%	nt	?	-1%	-60*
Cc1cnc(-n2ncc(C(=O)NCCc3cccnc3)c2C)nc1-c1ccc(F)cc1	6%	nt	nt	nt	nt
Cc1ccc(-n2[nH]c(C)c(/C=N/c3ccccn3)c2=O)cc1	nt	9%	15%	1%	-1
Clc1nc(CN2CCCCC2)nc2sc3c(c12)CCC3	-15%	?	?	?	9
COCC(=O)Nc1cc(C(=O)N2CCN(c3ccccc3)CC2C)c2c(c1)nc(-c1ccncc1)n2C (stereo not given)	8%	nt	nt	nt	nt
Cc1ccc(C(=O)Nc2cc(Cl)ccc2N2CCCCC2)s1	?	?	?	?	-21
COc1ccccc1N1CCN(c2nc(CNC(=O)c3cc(C)oc3C)nc3ccccc23)CC1	-23%	nt	nt	nt	nt
CC[C@]12c3[nH]c4ccc(Cl)cc4c3CCN1C(=O)[C@@H](CC(=O)NCc1cccc(C(F)(F)F)c1)C[C@@H]2C(=O)N1CCN(C(=O)c2ccco2)CC1	?	nt	32µM*	3%	-100*
CNC(=O)C[C@H](C(=O)O)c1ccc(OC(C)C)cc1	nt	nt	nt	-7%	nt
O=C1c2ccccc2C(=O)N1CCCCc1cn(C[C@H]2CC[C@@H]([C@@H]3CC[C@H](Cn4cc(CCCCN5C(=O)c6ccccc6C5=O)nn4)O3)O2)nn1	25µM*	nt	?	nt	12
Cc1ccc(NC(=O)c2cc(S(=O)(=O)N3CCOCC3)c(Cl)cc2Cl)cc1	25µM*	?	nt	nt	?
O=C(c1ccc(S(=O)(=O)N2CCCCCC2)cc1)N1CCC(CN2C(=O)c3cccc4cccc(c34)C2=O)CC1	-29%	?	10µM*	?	-26
CCNc1ncc2nc(-c3ccc(Cl)cc3)c(=O)n(Cc3ccc(F)cc3)c2n1	-15%	nt	nt	nt	nt
COC(=O)C1=CN(c2cc(C)cc(C)c2)C=C(C(=O)OC)C1c1ccc(OC)c(O)c1	-13%	?	?	?	11
COC(=O)CCCC(=O)N1CCOCCN(C(=O)CCCC(=O)OC)CCOCC1	-15%	18%	14%	3%[46.1 µM]	-101*
CCc1nn(CCCC(=O)N2CCN(c3cccc(C)c3C)CC2)c(=O)c2cc3occc3n12	?	nt	14µM*	nt	-25
CN(C)c1cc(NC(=O)CNC(C)(C)CC(C)(C)C)c2ccccc2n1	-26%	?	?	?	-60*
COc1ccc(OC)c(-c2csc(N(CC3CCCO3)C(=O)C3CCCCC3)n2)c1 (stereo not given)	3%	-1%	?	-18%	-72*
COCCCNC(=O)c1c(N)n(-c2ccccc2)c2nc3ccccc3nc12	-23%	-16%	13µM*	?	-24
SMILES	FMDV antiviral	Lassa entry inh	HCV inhibitor	Marburg entry inh	HCMV inh
COc1ccc(N2CCN(C(=O)C3CCCN(S(=O)(=O)c4ccc5c(c4)oc(=O)n5C)C3)CC2)cc1 (stereo not given)	?	8%[46.1 µM]	-3%	-14%[46.1 µM]	-11
CC(=O)c1ccc(S(=O)(=O)N2CCN(C(=O)c3ccc(COc4ccccc4)o3)CC2)cc1	?	?	?	?	-61*
Cc1nn(Cc2ccccc2)c(C)c1C=C1C(=O)NC(=S)NC1=O	14µM*	2%	16%	-9%	-1
c1ccc(-c2nc(NC3CC3)nc(-n3ccnc3)n2)cc1	-13%	-1%	2.5µM*	-2%	3
COc1ccc(-c2oc3ncn4nc(-c5ccccc5Br)nc4c3c2-c2ccc(OC)cc2)cc1	-3%	14%[46.1 µM]	nt	nt	-1
O=C(Nc1ccc2ccccc2c1)OC1CCS(=O)(=O)C1 (stereo not given)	nt	nt	nt	nt	86
COc1ccc(/C=N/NC(=O)CCOc2ccccc2C)cc1OC	-10%	-8%	16%	?	-79*
CCN(CC)S(=O)(=O)c1cccc(NC(=O)CCSc2ccc(Cl)cc2)c1	-24%	13µM*	?	?	?
COc1ccc(CNC(=O)Cc2nn(C)c(=O)c3ccccc23)cc1	16µM*	-24%	?	?	?
COc1cccc(-c2ccc(NC(=O)C3CCCN(Cc4cnn(C)c4)C3)cc2)c1 (stereo not given)	-7%	nt	13µM*	nt	11
COCC(=O)Nc1cc(C(=O)N2CCCCC2c2nccs2)c2c(c1)nc(-c1ccncc1)n2C (stereo not given)	-9%	nt	nt	nt	nt
c1ccc(CN2CCN(c3nc4ccccc4c4ccccc34)CC2)cc1	-1%	-19%	?	-21%	?
COC(=O)C(N)(c1ccccc1)C(Nc1cccc(OC)c1)c1ccccc1 (stereo not given)	nt	nt	nt	nt	17
COc1cc(/C=C/C(=O)c2c(O)ccc3c(C)cc(=O)oc23)ccc1O	?	?	-22%	?	-92*
CC(=O)Nc1ccc(S(=O)(=O)Oc2ccc(C(=S)N3CCCCC3)cc2)cc1	?	?	?	-40%	?
Cc1cc(C)c(NC(=O)Cn2nnc(C(=O)NCc3cccs3)c2N)c(C)c1	40µM*!	17%[46.1 µM]	19%	?	7
COc1ccc(CN2CCN(C(=O)c3ccc(S(=O)(=O)N4CCCCCC4)cc3)CC2)cc1	20µM*	?	?	-5%	-75*
CC1=C(C)CC(C(=O)NNC(=O)c2cccc(Cl)c2)C(C(=O)O)C1 (stereo not given)	-6%	3%	17%	5%	-37
Cc1ccc(N(CC(=O)NCc2ccc(F)cc2)C(=O)CCC(=O)Nc2ccccn2)cc1C	-17%	1.4µM*	?	?	-7
Cc1ccccc1NS(=O)(=O)c1cccc(-c2nnc(-c3ccccc3)o2)c1	12%	10%	?	-1%	-5
CCN1C(=O)[C@@H]2[C@H]3[C@H](O)[C@H](O)CC(=NO[C@H](C)c4cn([C@@H]5COC[C@@H]5O)nn4)[C@@H]3CC[C@H]2C1=O	nt	nt	nt	-32%[14.2 µM]	nt
O=C(CCl)N1N=C(c2cccs2)CC1c1ccco1 (stereo not given)	16µM*	?	?	?	-97*
Cc1ccc(C)c(-n2c(SCC(=O)NC(C(=O)O)C(C)C)nnc2-c2cccc(Cl)c2)c1 (stereo not given)	-8%	-2%	-5%	18%[46.1 µM]	?

Screening results (PubChem BioAssay)
